The record followed here is the OligoGym collection.
Note: reference of the scale not given here.

The first experiment deals with PDIA5. Nature of the experiment: pooled miR-30 sensor sort-seq; sequence = guide strand. The following applies: shRNA.
On to TAGTCTTTCATGGTCTCCCTCC, for which the sensor-assay potency score (higher = more potent) is -0.586.
As for TTGCACATGCTGCACCAGGGGG, the sensor-assay potency score (higher = more potent) is -1.31.
Turning to TCAACCTTTTTGTCCTTCGGGC, the sensor-assay potency score (higher = more potent) is -0.306.
Still for that read-out and setting: as for TACTGGAACAAGAACCGTCCTT, the figure is 0.0118.

For the next experiment, the target named is PDLIM4. The experiment is described as above. The following applies: shRNA.
For TGCACATGAAGCACTCGGGATG, the sensor-assay potency score (higher = more potent) is -1.65.
As to TCAGGATCGATGTGGATCCTGT, the sensor-assay potency score (higher = more potent) was -1.13.
Consider AGACAGTGTGAGGTGATCGTGG, for which the sensor-assay potency score (higher = more potent) is -1.1.
For the sequence TTGGTCTGCCATCTTCTGGCCC, the sensor-assay potency score (higher = more potent) is -0.715.
TTGTGAGGGACTGGAAAGCGAG: the sensor-assay potency score (higher = more potent) is -1.61.
Take TTGTCCATATGGAGATCCCAGG: the sensor-assay potency score (higher = more potent) was -1.39.
Same read-out and setting: the same measure for TACACCGCCACCACGTCGTAGC: -0.286; for TGAGCTCTGTGCTCTCACCATT: -1.16.
Regarding AAAGAAGTAACCACGCTGCTTG, the sensor-assay potency score (higher = more potent) came to 0.146.
With TCACTGCACATGAAGCACTCGG, the sensor-assay potency score (higher = more potent) was -0.799.
Turning to TCGGAGCCCAGGTCGACTCTGC, the sensor-assay potency score (higher = more potent) is -1.11.
With TAGAGCTTGTCCCGTGCCTTGA, the sensor-assay potency score (higher = more potent) was -0.615.

The target of a further experiment is PDP1. Described as above. The following applies: shRNA.
For TTGAACTGAACTACAATGATTG, the sensor-assay potency score (higher = more potent) was -0.787.
Same read-out and setting: the same measure for TAGAACTGACATTTTTGCCGTC: 0.378.
For the sequence TACAACATGAGAATTGAACTGA, the sensor-assay potency score (higher = more potent) was 1.04.
In turn, ATGATTGTAATGTCATCTCTGT had a sensor-assay potency score (higher = more potent) of 0.0872.
In the case of TGCATTTTCAATCTCTAGCAAA, the sensor-assay potency score (higher = more potent) was -1.4.
For the sequence TTTAAGGATGCTATTGACTTGT, the sensor-assay potency score (higher = more potent) worked out at 0.228.
Take TTGTCATTCAACTGGTCTGGGC: the sensor-assay potency score (higher = more potent) is -1.11.
Same read-out and setting: the same measure for TGAAACTGTATTCATTAGCTTT: -0.926; for TTAGGAGGAATAAACTTGGTAT: -0.0779; for TATTCATTGTCATTCAACTGGT: -0.478.
Regarding TTTTGAAGGTCAATGCTCCATT, the sensor-assay potency score (higher = more potent) was -0.4.
Take TATTATAGTAGTATCTTTTTAA: the sensor-assay potency score (higher = more potent) was -1.01.

The next experiment addresses PDZD4. Described as above. The settings on record: shRNA.
TTTGGCTGCAATGCTGTTGGGA: the sensor-assay potency score (higher = more potent) was -0.7.
With TTCACTTTCCACTCCATGCGCG, the sensor-assay potency score (higher = more potent) is -0.515.
As for TCGTCGGTCGTCATACCGCTGC, the sensor-assay potency score (higher = more potent) was -0.818.
Turning to TTTCAGTTTACGAGCACGCAGC, the sensor-assay potency score (higher = more potent) is -0.95.
With TTTTATACAGCTCCACCTCCTC, the sensor-assay potency score (higher = more potent) was -1.13.
In the case of TCACTTTGTACTGCTCCTCCGG, the sensor-assay potency score (higher = more potent) was -0.937.
On to TTGCAGGCCAAACTTGCGCAGG, for which the sensor-assay potency score (higher = more potent) was -1.4.
In the case of TTGATCTCCAGGAGCTCACGGT, the sensor-assay potency score (higher = more potent) was -0.853.
In the case of TCATCCAGGAAGTCATCCCGGT, the sensor-assay potency score (higher = more potent) was -0.501.
On to TGTCCTTGTCCGACTTCTCGGG, for which the sensor-assay potency score (higher = more potent) is -0.294.
Turning to TCGTCGTCGGTCGTCATACCGC, the sensor-assay potency score (higher = more potent) is -1.57.
With TACACCGTTAATCTGGATGATG, the sensor-assay potency score (higher = more potent) was -1.18.
